Experimental data: PubChem BioAssay
The source made the active and inactive calls.

Key:
[1] = tested on: Plasmodium falciparum Sir2 (PF13_0152, Sir2A); test: Plasmodium falciparum Sir2A binding compounds – biochemical, small-molecule microarray, 635 nm fluorescence, primary screen (AID 1098); settings: fluorescence 635 nm, higher = more signal;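 note: score merges spot fluorescence intensity with its signal-to-noise ratio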
[2] = probe aDKK1 binding to arrayed compounds – biochemical, biotinylated probe, 635/667 nm fluorescence, primary screen (AID 1099); settings: small-molecule microarray, higher = more signal;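 note: score merges 667nm spot fluorescence with signal to noise across triplicate slides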
[3] = probe aCHRDL2 binding to arrayed compounds – biochemical, biotinylated probe, 635/667 nm fluorescence, primary screen (AID 1100); settings: small-molecule microarray, higher = more signal
[4] = change in splice reporter luminescence, either direction, cell-based, HEK293, spliceosome inhibition project, primary screen (AID 1101); settings: HEK293 splicing luciferase reporter, 24 h, higher = more signal, called active from +8 up or from −8 down;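 note: HEK293 cells carrying a splicing-competent luciferase reporter gene; test concentration not given here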
[5] = target: Fibroblast growth factor 10 (Homo sapiens) (UniProt O15520); test: compounds binding fibroblast growth factor 10 – biochemical, small-molecule microarray, 635 nm fluorescence, primary screen (AID 1102); settings: FGF10 binding, fluorescence 635 nm, higher = more signal
Chain of Fibroblast growth factor 10 (Homo sapiens) (O15520 whole entry, looked up): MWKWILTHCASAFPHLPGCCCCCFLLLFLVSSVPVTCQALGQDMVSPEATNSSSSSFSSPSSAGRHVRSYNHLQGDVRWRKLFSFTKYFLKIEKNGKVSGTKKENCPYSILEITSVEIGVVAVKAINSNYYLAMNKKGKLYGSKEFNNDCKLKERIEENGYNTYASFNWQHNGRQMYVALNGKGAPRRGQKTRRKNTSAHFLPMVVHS

[6] = tested on: glycogen synthase kinase-3 (GSK3A per assay name; protocol says GSK3B); test: compounds binding glycogen synthase kinase-3 – biochemical, small-molecule microarray, 635 nm fluorescence, GSK3A, primary screen (AID 1103); settings: fluorescence 635 nm, higher = more signal; note: the record names both GSK3A and GSK3B
[7] = target: Epidermal growth factor receptor (Homo sapiens) (UniProt P00533); test: compounds binding epidermal growth factor receptor – biochemical, small-molecule microarray, 635 nm fluorescence, primary screen (AID 1104); settings: EGFR binding, higher = more signal;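 note: score merges 667 nm emission intensity with spot signal to noise over triplicate slides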
Chain of Epidermal growth factor receptor (Homo sapiens) (P00533 whole entry, looked up): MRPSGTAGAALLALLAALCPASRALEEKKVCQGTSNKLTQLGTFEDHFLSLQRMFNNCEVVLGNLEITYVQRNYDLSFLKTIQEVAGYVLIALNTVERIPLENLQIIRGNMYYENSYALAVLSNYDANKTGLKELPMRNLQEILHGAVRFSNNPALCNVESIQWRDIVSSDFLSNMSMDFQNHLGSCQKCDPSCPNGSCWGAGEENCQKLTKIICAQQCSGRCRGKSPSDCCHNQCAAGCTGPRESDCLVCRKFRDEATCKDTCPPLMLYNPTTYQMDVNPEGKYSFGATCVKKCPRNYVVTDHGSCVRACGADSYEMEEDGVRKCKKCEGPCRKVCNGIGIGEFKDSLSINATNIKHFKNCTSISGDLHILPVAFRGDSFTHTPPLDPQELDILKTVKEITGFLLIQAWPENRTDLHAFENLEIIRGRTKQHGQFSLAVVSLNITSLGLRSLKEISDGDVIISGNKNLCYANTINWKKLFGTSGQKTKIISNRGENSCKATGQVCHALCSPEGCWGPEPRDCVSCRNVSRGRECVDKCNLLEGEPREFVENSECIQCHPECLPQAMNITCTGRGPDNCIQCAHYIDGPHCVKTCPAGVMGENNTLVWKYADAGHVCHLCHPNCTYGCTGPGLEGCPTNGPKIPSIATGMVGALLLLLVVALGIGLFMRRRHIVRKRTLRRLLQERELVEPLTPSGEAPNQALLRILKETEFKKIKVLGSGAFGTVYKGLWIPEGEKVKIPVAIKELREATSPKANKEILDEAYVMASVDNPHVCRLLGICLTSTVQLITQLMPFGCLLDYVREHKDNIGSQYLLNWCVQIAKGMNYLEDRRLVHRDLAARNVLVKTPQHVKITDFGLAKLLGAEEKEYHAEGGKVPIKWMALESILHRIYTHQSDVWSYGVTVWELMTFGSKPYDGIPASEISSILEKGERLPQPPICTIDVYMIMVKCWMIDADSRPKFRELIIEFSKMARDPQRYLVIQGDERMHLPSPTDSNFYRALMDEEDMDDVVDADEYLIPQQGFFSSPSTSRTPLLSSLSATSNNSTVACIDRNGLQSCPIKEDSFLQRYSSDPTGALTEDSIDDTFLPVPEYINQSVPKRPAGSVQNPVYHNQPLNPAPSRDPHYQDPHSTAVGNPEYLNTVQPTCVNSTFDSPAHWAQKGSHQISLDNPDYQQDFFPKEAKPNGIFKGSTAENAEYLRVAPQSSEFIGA

[8] = target: Follistatin-related protein 3 (Homo sapiens) (UniProt O95633); test: compounds binding follistatin-related protein 3 – biochemical, small-molecule microarray, 635 nm fluorescence, primary screen (AID 1105); settings: FSTL3 binding, higher = more signal;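 note: score merges emission near 667 nm and signal to noise per printed spot across three slides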
Chain of Follistatin-related protein 3 (Homo sapiens) (O95633 whole entry, looked up): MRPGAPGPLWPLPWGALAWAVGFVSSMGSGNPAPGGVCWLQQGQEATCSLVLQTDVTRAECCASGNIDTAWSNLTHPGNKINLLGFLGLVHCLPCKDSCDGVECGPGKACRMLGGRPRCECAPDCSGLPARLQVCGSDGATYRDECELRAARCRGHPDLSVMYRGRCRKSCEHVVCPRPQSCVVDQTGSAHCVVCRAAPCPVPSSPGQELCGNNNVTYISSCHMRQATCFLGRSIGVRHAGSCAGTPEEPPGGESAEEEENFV

[9] = target: Dickkopf-related protein 1 (Homo sapiens) (UniProt O94907); test: small molecules binding DKK1 protein – biochemical, small-molecule microarray, 635 nm fluorescence scan, primary screen (AID 1106); settings: higher = more signal;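 note: score merges emission near 667 nm with signal to noise over three replicate slides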
Chain of Dickkopf-related protein 1 (Homo sapiens) (O94907 whole entry, looked up): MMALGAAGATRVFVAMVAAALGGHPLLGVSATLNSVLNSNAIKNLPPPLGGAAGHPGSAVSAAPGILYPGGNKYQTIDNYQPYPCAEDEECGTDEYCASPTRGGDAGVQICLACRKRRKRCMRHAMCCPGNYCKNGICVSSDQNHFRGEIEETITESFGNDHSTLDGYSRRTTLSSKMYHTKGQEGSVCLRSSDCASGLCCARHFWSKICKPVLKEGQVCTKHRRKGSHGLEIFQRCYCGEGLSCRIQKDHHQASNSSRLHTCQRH

[10] = tested on: Inhibin beta A chain (activin A); test: small molecules binding activin A – biochemical, small-molecule microarray, 635 nm fluorescence scan, primary screen (AID 1107); settings: INHBA, higher = more signal;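 note: mouse activin A protein probed at 4.33 µg/mL on printed slides; score merges bound-protein fluorescence near 667 nm with spot signal-to-noise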
[11] = tested on: Human papillomavirus type 1a protein E7 (residues 44-93); test: small molecules binding HPV E7 44-93 – biochemical, small-molecule microarray, residues 44-93, 635 nm fluorescence, primary screen (AID 1108); settings: fluorescence 635 nm, higher = more signal;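 note: E7 fragment applied at 1 µg/mL in TBST for 1 h at 4 C; score combines spot fluorescence with its signal to noise ratio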
[12] = hepatitis C replication reporter changes, two-sided – Huh7 cells, luciferase reporter, HCV replication inhibitor project, primary screen (AID 1109); settings: Huh7 HCV replicon luciferase reporter, 48 h; higher = more signal;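 note: huh7 hepatoma cells harbouring a luciferase neomycin HCV replicon reporter; luciferase luminescence as measure of HCV replicon replication; test concentration not given here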
[13] = target: Left-right determination factor 2 (Homo sapiens) (UniProt O00292); test: small molecules binding LEFTY2 protein – biochemical, small-molecule microarray, 635 nm fluorescence scan, primary screen (AID 1110); settings: higher = more signal
Chain of Left-right determination factor 2 (Homo sapiens) (O00292 whole entry, looked up): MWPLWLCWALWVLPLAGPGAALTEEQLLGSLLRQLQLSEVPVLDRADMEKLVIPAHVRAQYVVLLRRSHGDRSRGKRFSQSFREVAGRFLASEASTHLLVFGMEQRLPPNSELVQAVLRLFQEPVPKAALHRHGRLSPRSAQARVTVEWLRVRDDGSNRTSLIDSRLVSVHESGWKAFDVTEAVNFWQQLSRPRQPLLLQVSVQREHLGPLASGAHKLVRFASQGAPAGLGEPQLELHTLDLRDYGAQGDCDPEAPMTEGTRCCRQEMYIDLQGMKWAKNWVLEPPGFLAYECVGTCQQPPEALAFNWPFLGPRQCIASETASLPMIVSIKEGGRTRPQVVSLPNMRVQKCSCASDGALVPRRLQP

[14] = target: Calmodulin-1 (Homo sapiens) (UniProt P0DP23); test: small molecules binding calmodulin-1 with EGTA – biochemical, small-molecule microarray, Cy5-labelled CALM1, profiling panel (AID 1111); settings: Cy5-CALM1 binding fluorescence, higher = more signal;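 note: labelled calmodulin applied in Tris saline Tween buffer holding calcium plus EGTA and DTT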
[15] = target: Calmodulin-1 (Homo sapiens) (UniProt P0DP23); test: small molecules binding Ca-loaded calmodulin-1 – biochemical, small-molecule microarray, Cy5-labelled CALM1, plus calcium, artefact control for SMM control-protein annotation, profiling panel (AID 1112); settings: Cy5-CALM1 binding fluorescence, higher = more signal;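 note: score merges spot fluorescence with signal to noise from triplicate slides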
[16] = probe aWnt5a binding to arrayed compounds – biochemical, biotinylated probe, 635/667 nm fluorescence, primary screen (AID 1113); settings: small-molecule microarray, higher = more signal;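 note: score merges 667 nm fluorescence intensity with signal-to-noise per printed feature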
[17] = probe aShh binding to arrayed compounds – biochemical, biotinylated probe, 635/667 nm fluorescence, primary screen (AID 1114); settings: small-molecule microarray, higher = more signal;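 note: probe is biotin-labelled aShh protein from a stem cell growth factor screen; measures binding of labelled protein to compounds printed on the slide; score merges feature fluorescence at 667 nm with signal-to-noise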
[18] = probe aNog binding to arrayed compounds – biochemical, biotinylated probe, 635/667 nm fluorescence, primary screen (AID 1115); settings: small-molecule microarray, higher = more signal;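 note: probe is biotinylated aNog protein used at 0.15 µg/mL for 1 h at 4 C; z-score combines 667 nm fluorescence of each spot with its signal to noise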
[19] = target: Torsin-1A-interacting protein 1 (Homo sapiens) (UniProt Q5JTV8); test: compound microarray binding of lysate hLAP1 – cell lysate, small-molecule microarray, COS7 lysate, 635/667 nm fluorescence, primary screen (AID 1116); settings: 635 nm fluorescence, higher = more signal
Chain of Torsin-1A-interacting protein 1 (Homo sapiens) (Q5JTV8 whole entry, looked up): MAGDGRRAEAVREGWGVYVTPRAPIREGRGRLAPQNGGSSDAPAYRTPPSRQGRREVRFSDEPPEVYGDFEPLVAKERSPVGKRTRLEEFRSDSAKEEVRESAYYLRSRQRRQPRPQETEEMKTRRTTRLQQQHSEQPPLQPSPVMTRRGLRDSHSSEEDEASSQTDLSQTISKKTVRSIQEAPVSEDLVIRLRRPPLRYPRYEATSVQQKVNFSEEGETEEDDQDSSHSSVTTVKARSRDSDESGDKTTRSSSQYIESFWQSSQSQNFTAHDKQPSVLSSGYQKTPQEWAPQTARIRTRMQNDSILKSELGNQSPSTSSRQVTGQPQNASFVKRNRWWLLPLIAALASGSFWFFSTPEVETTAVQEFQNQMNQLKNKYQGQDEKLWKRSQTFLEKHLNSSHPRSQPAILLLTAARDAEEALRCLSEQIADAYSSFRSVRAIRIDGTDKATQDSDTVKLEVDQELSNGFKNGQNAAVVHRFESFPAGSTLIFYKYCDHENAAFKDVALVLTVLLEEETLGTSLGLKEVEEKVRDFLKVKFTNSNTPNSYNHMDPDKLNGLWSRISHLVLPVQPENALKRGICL

[20] = target: Alpha-bungarotoxin (Bungarus multicinctus) (UniProt P60615); test: compounds binding labelled alpha-BTX control protein – biochemical, small-molecule microarray, Alexa647 label, 635/667 nm fluorescence, artefact control for SMM control protein annotation, profiling panel (AID 1117); settings: alpha-BTX-A647 binding fluorescence, higher = more signal
Chain of Alpha-bungarotoxin (Bungarus multicinctus) (P60615 whole entry, looked up): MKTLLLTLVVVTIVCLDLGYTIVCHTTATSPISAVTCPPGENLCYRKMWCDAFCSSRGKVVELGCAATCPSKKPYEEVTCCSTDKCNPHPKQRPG

Row | SMILES | composite z-score [1] | composite z-score [2] | composite z-score [3] | z-score [4] | composite z-score [5] | composite z-score [6] | composite z-score [7] | composite z-score [8] | composite z-score [9] | composite z-score [10] | composite z-score [11] | z-score [12] | composite z-score [13] | composite z-score [14] | composite z-score [15] | composite z-score [16] | composite z-score [17] | composite z-score [18] | composite z-score [19] | composite z-score [20]
1 | C[C@@H]1C=CCC(=O)OC[C@H]2O[C@@H](C=C[C@@H]2O)[C@H](C)C=CCC(=O)OC1 | 1.29 | -0.594 | -1.55 | -0.813 (inactive) | 1.1 | 0.963 | 1.23 | 1.59 | 1.53 | 1.91 | -1.9 | -0.362 | 1.59 | -1.35 | -2.47 | -0.359 | -0.0626 | -0.285 | 0.113 | 0.981
2 | O=C(NN=C1C[C@@H](O)[C@@H](O)[C@@H]2[C@@H]3C(=O)N(C[C@@H]4CCCO4)C(=O)[C@@H]3CC[C@@H]12)OCc1ccccc1 | 0.789 | -0.32 | -0.916 | -1.03 (inactive) | 0.127 | 1.09 | 0.509 | 0.0972 | 0.486 | 0.781 | 0.457 | 0.246 | 0.686 | -0.817 | -1.51 | -0.243 | 0.111 | -0.139 | -0.306 | -0.421
3 | CCCNC(=O)OC[C@H]1O[C@H](CCON=C(C)C)C=C[C@@H]1Oc1ccc(OC)cc1 | 0.415 | 0.325 | 0.707 | -0.0557 (inactive) | 0.325 | -0.515 | -0.0864 | -0.125 | -0.288 | 1.23 | -0.599 | -1.12 | -0.143 | 0.608 | 0.304 | -0.0887 | -0.282 | -0.0927 | 0.587 | -0.132
4 | C[C@@H]1CC[C@H]2C(=O)O[C@@H](Cc3ccccc3)CN2[C@H]1c1ccc(Br)cc1 | 0.666 | 0.14 | -0.246 | -0.387 (inactive) | 0.383 | 0.177 | 0.389 | 0.416 | 0.783 | 0.619 | 0.712 | 0.166 | 0.276 | 0.134 | 0.216 | -0.118 | -0.221 | -0.158 | 0.579 | 0.198
5 | CO[C@H]1COC(=O)CC=C[C@@H](C)[C@H](OC)COC(=O)[C@@H]2CCCN2C(=O)CC=C[C@@H]1C | 0.686 | -0.382 | -1.14 | 0.308 (inactive) | 0.892 | 0.78 | 1.13 | 1.49 | 1.16 | 1.13 | -0.298 | 0.443 | 1.32 | -1.02 | -1.82 | -0.0819 | -0.138 | -0.748 | 0.159 | -0.41
6 | CC(C)(C)N1C(=O)[C@H]2[C@H]3[C@H](O)[C@H](O)CC(=NO[C@@H]4O[C@H](CO)[C@@H](O)[C@H](O)[C@H]4O)[C@H]3CC[C@H]2C1=O | 0.0937 | -0.215 | -0.38 | 0.543 (inactive) | 0.16 | -0.524 | 0.408 | 0.487 | 0.639 | 1.35 | 0.518 | -1.13 | 0.4 | -0.653 | -1.12 | -0.0337 | -0.0769 | -0.196 | 0.509 | -0.309
7 | CC(C)C[C@H](NC(=O)CCC1CC(OC(=O)NCc2cccc3ccccc23)CC2(CCCC(COC(=O)NCc3ccccc3)O2)O1)C(=O)NCC(c1ccccc1)c1ccccc1 (stereo not given in full) | 0.683 | -0.0553 | -0.304 | 0.536 (inactive) | 1.26 | 0.91 | 0.667 | 1.12 | 0.861 | -0.156 | 1.28 | -1.27 | 0.913 | 0.0799 | -0.202 | -0.0825 | 0.0611 | -0.0863 | 0.508 | -0.157
8 | CCOC(=O)[C@H](CC(C)C)NC(=O)CCC1CC(OC(=O)NCc2ccc3c(c2)OCO3)CC2(CCCC(COC(=O)NCC3CCCCC3)O2)O1 (stereo not given in full) | 0.74 | -0.209 | -0.62 | -0.266 (inactive) | 0.651 | 0.532 | 0.379 | 1.22 | 0.681 | -0.0703 | 1.39 | -1.49 | 0.894 | -0.0184 | -0.381 | -0.0087 | 0.131 | -0.367 | 0.711 | 0.415
9 | CCCCc1nc2c(c3c1C[C@H](C)OC3)CN(CCOc1ccccc1)CC2 | 0.489 | 0.107 | -0.277 | -1.21 (inactive) | 0.632 | 0.427 | 0.681 | 1.27 | 0.302 | 0.765 | 0.348 | -0.659 | 0.814 | -0.407 | -0.7 | -0.0738 | -0.0977 | -0.304 | 0.56 | 0.672
10 | COC(=O)CC=C[C@H](C)[C@@H](OCc1cccc(Br)c1)[C@@H](C)[C@H](OC)C1CCCCC1 | 0.242 | -0.462 | -0.233 | -0.256 (inactive) | -0.0117 | -1.16 | 0.153 | -0.449 | 0.515 | 1.34 | -0.835 | -0.291 | 0.388 | -0.893 | -1.07 | -0.0944 | -0.282 | -0.449 | -0.343 | -0.308
11 | CC(C)CON=C1C[C@@H](O)[C@@H](O)[C@@H]2[C@@H]3C(=O)N(C4CCCCC4)C(=O)[C@@H]3CC[C@H]12 | 0.209 | 0.0948 | -0.106 | 0.00397 (inactive) | 0.74 | 0.842 | 0.362 | 0.611 | 0.544 | -0.312 | 1.2 | 0.0073 | 0.999 | 1.27 | -0.0361 | -0.0731 | -0.16 | 0.447 | 0.792 | 1.13
